An excerpt weighted towards active compounds, which were near 2.3% of everything screened.
Nrf2 inh: Nrf2 qHTS screen for inhibitors. Potency, µM (top dose mostly 46 µM), without a hit: at the top dose activity change, negative = inhibition, actives largely listed as inhibitors. A549 ARE-Fluc reporter, luciferase luminescence, 18-24 h. AID 504444, 2011. 360,000 compounds, 2.1% hits; note: potency is the fitted concentration of half-maximal effect; % is set by controls: 0 for no effect and ±100 for the full control effect; nearly all actives have a fitted effect of over 60% in size
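A549 ARE_Fluc cells (5000/well, 5% FBS OPTI-MEM) pre-incubated 2 h, then treated with compounds 18-24 h at 37C/5% CO2 in concentration-response. CellTiter-Fluor viability read first; BugLite luciferase luminescence after 15 min at room temperature gives Nrf2 activity.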
Nrf2 activator: qHTS of Nrf2 Activators; AREc32 ARE-luciferase reporter (MCF7-derived line), luminescence, 24 h; Potency, µM (top dose mostly 46.1 µM), for the others: at the top dose activation, most hits filed as activators; 410,000 compounds, 0.31% hits; AID 624171, 2012; note: potency is the fitted concentration of half-maximal effect; % of control where 0% means no effect; nearly all actives have a fitted effect of over 65% in size
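AREc32_Fluc, 1000 cells/well, OPTI-MEM + 5% FBS, o/n 37 deg C 5% CO2; 23 nL cpd by pin tool, 24 hr; Steady-Glo 30 min RT, luminescence.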
A549 tox: Nrf2 qHTS screen for inhibitors: counterscreen for cytotoxicity | Potency, µM (titrated, usually from 46 µM), for the others: top-dose activity change, negative = cytotoxicity, actives largely listed as inhibitors | AID 504648, 2011 | 390,000 compounds, 0.16% hits | A549 ARE-Fluc cells, CellTiter-Fluor viability, 18-24 h; note: potency is the fitted concentration of half-maximal effect; % is set by controls: 0 for no effect and ±100 for the full control effect
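A549 ARE_Fluc cells in 5% FBS OPTI-MEM were exposed to compounds in concentration-response for 18-24 h at 37 deg C. Viability was read by CellTiter-Fluor fluorescence (Ex 405/Em 525) after 30 min, before the luciferase read.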
IL2 activator: qHTS of IL-2 Activators. activation, % (series mostly up to about 46 µM). IL-2 activation reporter assay, cell-based qHTS; stimulated with anti-CD3/CD4/CD28 beads; in transgenic mouse T cells. AID 652025, 2013. 360,000 compounds, 0.065% hits; in the data active = activation above about 50%; inconclusive = mostly about 30% to 49%; note: 0% is about no effect
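Readout: EGFP and DsRed signals by fluorescent plate cytometry. Unstimulated transgenic mouse T cells received compound 60 min before antibody-bead stimulation, then incubated 18 h at 37 degrees C.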
* hit, by the source's call; ? = inconclusive; / = not tested or not shown; [ ] = dose if it differs, or a comment. Unless noted, calls come from the whole dose curve; as a rule, active = well fitted curve in the direction sought with a large enough effect; inconclusive = small, poorly fitted or top-dose-only effect, or another doubt; inactive = no such curve, though single readings can be large; an effect the other way counts as inactive or inconclusive.

SMILES	Nrf2 inh	Nrf2 activator	A549 tox	IL2 activator
Cc1ccc(NC(=O)CN(C)S(=O)(=O)c2cccc3nsnc23)cc1Cl	18.4µM*	1.7%	2.5%	2.0
COCCCNC(=O)C(C#N)c1nc2ccccc2nc1N1CCN(Cc2ccccc2)CC1 (stereo not given)	?	0.3%	?	96.5*
O=C1c2ccccc2C(=O)c2c1cccc2-n1nnc2ccccc21	-4.5%	-0.1%	2.0%	-1.1
COC(=O)c1ccc(COc2ccccc2/C=C/C(=O)c2ccc(OCC(=O)O)cc2)cc1	1.9%	17.8µM*	-1.0%	0.2
CCN(c1ccccc1)S(=O)(=O)c1nnc(NC(=O)c2ccccc2)s1	?	0.1%	-4.8%	/
COc1ccc(-c2cn3cccnc3n2)cc1NC(=O)c1ccccc1C(F)(F)F	/	1.3%	5.8%	/
CCOC(=O)c1cccc(NC(=O)c2cc3c(=O)n(Cc4ccccc4)ccc3nc2C)c1	-1.2%	2.4%	-1.3%	/
Cc1cc(NC(=O)CN(C)S(=O)(=O)c2ccc3c(c2)CCCC(=O)N3)ccc1Br	20.6µM*	0.5%	-8.8%	/
CC(=O)Sc1nc(-c2ccccc2)[nH]c1S(=O)(=O)c1ccc(C)cc1	7.3%	1.5%	-3.5%	-2.9
Cc1cc(C)n(-c2ccc3cccc(NS(C)(=O)=O)c3n2)n1	5.17µM*	-0.4%	-10.4%	-0.6
CCOC(=O)/C(=N/Nc1ccccc1)c1csc(Nc2ccccc2)n1	?	5.6%	5.1%[1.84 µM]	-2.3
c1ccc(N/N=C2\CCCc3ccccc32)nc1	1.2%	?	4.4%	0.9
O=[N+]([O-])c1ccccc1S(=O)(=O)N1CCN(c2nc(-c3ccccc3)nc3ccccc23)CC1	2.6%	/	11.5%	/
Cc1ccc(NC(=O)c2ccc(NC(=O)N3CCSc4nc(C)cc(C)c43)cc2)c(Cl)c1	-24.6%	-1.7%	9.6%	/
Cc1nnc(-c2cccc(Br)c2)c2cn(-c3ccc(Br)cc3)nc12	14.6µM*	-0.2%	-19.1%	-0.4
Cc1cccc(NC(=O)CSc2nc3ccccc3c3nc(CCc4c(C)n[nH]c4C)nn23)c1	10.3µM*	-0.9%	?	-3.1
CC(C)Cn1cc(C(=O)N2CCN(c3cccc(Cl)c3)CC2)c2c3ccccc3n(C)c2c1=O	20.6µM*	3.9%	?	/
O=C(Nc1nc(-c2ccccc2)cs1)c1ccc2c(=O)n3c(nc2c1)CCCCC3	5.8µM*	0.6%	?	0.0
COCCNC(=O)CSc1cn(CC(=O)N2CCCCCC2)c2ccccc12	?	3.1%	0.1%	/
COc1ccc(NC(C)C(=O)N/N=C/c2ccc([N+](=O)[O-])s2)cc1 (stereo not given)	20.6µM*	-0.4%	?	0.2
CC(C)Cn1c(SCC(=O)Nc2cccc(S(N)(=O)=O)c2)nc2ccccc2c1=O	20.6µM*	-0.5%	-19.8%	0.1
COc1ccc(C(=O)Nc2ccc(C(=O)c3ccccc3)cc2)cc1	9.2µM*	0.0%	-6.4%	-3.8
c1ccc2c(c1)Nc1ccncc1S2	29.1µM*	2.9%	-20.5%	-0.6
COc1ccccc1Nc1c2ccccc2nc2ccccc12	14.6µM*	3.8%	?	-7.6
Cc1ccccc1Cn1nc(C)c(NC(=O)c2cc(-c3ccco3)on2)c1C	17.6%	-1.1%	11.9%	-0.7
SMILES	Nrf2 inh	Nrf2 activator	A549 tox	IL2 activator
Cc1c(C(=O)/C=C/c2cccs2)oc2ccc(F)cc12	?	7.94µM*	1.6%	-1.6
COc1cc(OC)cc(C(=O)N[C@H](C(=O)Nc2nc(-c3ccc(OC)c(OC)c3)cs2)C(C)C)c1	7.31µM*	4.0%	-2.7%	0.1
O=C(Nc1nc(-c2ccc(Cl)s2)cs1)c1cccs1	?	?	-22.5%	1.9
Cc1ccc(NC(=O)c2ccccc2)cc1	?	-0.1%	-1.4%	-2.9
COc1ccc(C(=O)N2CCN(C(=O)c3ccc(-c4ccccc4)cc3)CC2)cc1OC	13µM*	0.3%	1.0%	0.4
CC(C)[n+]1ccn(C2=C([O-])c3ccccc3C(=O)/C2=N\S(=O)(=O)c2ccccc2)c1	23.1µM*	-2.0%	-8.3%	-0.6
Cc1c(NS(=O)(=O)c2cccs2)cccc1-c1nc2cccnc2s1	3.8%	3.2%	-2.8%	0.8

Assay outcomes from PubChem.
